Assay results reported in ChEMBL document CHEMBL2218924, “A broad activity screen in support of a chemogenomic map for kinase signalling research and drug discovery” (Biochem J, 2013).

Tests used:
[1] = biological target: Rho-associated protein kinase 2 (Homo sapiens) (UniProt O75116); details: at 1 µM
[2] = biological target: Rho-associated protein kinase 2 (Homo sapiens) (UniProt O75116); details: at 10 µM
[3] = biological target: Proto-oncogene tyrosine-protein kinase receptor Ret (Homo sapiens) (UniProt P07949); details: at 1 µM
Sequence of Proto-oncogene tyrosine-protein kinase receptor Ret (Homo sapiens) (P07949 whole entry): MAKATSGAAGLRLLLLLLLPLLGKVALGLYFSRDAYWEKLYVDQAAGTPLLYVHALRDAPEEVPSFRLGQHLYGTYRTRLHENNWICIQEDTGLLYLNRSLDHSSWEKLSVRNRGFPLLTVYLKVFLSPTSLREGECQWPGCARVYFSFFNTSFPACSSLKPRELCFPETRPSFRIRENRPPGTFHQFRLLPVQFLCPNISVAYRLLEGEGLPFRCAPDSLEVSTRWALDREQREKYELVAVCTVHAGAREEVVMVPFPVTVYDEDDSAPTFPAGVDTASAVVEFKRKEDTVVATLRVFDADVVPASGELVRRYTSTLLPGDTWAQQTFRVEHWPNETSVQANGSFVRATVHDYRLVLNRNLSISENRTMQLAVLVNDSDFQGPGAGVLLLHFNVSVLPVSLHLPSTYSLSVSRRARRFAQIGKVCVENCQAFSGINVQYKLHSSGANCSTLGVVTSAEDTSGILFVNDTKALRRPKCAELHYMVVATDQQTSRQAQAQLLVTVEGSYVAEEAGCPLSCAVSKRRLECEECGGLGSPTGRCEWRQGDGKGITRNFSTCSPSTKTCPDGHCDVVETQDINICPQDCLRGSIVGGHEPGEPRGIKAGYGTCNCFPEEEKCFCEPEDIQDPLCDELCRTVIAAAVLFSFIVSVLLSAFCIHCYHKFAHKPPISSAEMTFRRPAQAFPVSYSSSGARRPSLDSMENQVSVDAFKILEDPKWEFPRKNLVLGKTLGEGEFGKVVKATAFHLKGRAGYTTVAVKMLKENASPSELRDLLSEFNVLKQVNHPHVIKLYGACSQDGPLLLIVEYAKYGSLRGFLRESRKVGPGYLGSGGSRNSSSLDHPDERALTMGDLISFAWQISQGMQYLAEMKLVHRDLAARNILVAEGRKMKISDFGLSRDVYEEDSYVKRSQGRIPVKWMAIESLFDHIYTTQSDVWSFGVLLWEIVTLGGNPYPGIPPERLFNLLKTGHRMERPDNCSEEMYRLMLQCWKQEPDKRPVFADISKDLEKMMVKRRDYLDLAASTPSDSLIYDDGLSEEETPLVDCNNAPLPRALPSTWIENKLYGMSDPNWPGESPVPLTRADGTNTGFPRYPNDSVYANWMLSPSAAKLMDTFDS

[4] = biological target: Proto-oncogene tyrosine-protein kinase receptor Ret (Homo sapiens) (UniProt P07949); details: at 10 µM
[5] = biological target: Macrophage-stimulating protein receptor (Homo sapiens) (UniProt Q04912); details: at 1 µM
[6] = biological target: Macrophage-stimulating protein receptor (Homo sapiens) (UniProt Q04912); details: at 10 µM
[7] = biological target: Proto-oncogene tyrosine-protein kinase ROS (Homo sapiens) (UniProt P08922); details: at 1 µM
Sequence of Proto-oncogene tyrosine-protein kinase ROS (Homo sapiens) (P08922 whole entry): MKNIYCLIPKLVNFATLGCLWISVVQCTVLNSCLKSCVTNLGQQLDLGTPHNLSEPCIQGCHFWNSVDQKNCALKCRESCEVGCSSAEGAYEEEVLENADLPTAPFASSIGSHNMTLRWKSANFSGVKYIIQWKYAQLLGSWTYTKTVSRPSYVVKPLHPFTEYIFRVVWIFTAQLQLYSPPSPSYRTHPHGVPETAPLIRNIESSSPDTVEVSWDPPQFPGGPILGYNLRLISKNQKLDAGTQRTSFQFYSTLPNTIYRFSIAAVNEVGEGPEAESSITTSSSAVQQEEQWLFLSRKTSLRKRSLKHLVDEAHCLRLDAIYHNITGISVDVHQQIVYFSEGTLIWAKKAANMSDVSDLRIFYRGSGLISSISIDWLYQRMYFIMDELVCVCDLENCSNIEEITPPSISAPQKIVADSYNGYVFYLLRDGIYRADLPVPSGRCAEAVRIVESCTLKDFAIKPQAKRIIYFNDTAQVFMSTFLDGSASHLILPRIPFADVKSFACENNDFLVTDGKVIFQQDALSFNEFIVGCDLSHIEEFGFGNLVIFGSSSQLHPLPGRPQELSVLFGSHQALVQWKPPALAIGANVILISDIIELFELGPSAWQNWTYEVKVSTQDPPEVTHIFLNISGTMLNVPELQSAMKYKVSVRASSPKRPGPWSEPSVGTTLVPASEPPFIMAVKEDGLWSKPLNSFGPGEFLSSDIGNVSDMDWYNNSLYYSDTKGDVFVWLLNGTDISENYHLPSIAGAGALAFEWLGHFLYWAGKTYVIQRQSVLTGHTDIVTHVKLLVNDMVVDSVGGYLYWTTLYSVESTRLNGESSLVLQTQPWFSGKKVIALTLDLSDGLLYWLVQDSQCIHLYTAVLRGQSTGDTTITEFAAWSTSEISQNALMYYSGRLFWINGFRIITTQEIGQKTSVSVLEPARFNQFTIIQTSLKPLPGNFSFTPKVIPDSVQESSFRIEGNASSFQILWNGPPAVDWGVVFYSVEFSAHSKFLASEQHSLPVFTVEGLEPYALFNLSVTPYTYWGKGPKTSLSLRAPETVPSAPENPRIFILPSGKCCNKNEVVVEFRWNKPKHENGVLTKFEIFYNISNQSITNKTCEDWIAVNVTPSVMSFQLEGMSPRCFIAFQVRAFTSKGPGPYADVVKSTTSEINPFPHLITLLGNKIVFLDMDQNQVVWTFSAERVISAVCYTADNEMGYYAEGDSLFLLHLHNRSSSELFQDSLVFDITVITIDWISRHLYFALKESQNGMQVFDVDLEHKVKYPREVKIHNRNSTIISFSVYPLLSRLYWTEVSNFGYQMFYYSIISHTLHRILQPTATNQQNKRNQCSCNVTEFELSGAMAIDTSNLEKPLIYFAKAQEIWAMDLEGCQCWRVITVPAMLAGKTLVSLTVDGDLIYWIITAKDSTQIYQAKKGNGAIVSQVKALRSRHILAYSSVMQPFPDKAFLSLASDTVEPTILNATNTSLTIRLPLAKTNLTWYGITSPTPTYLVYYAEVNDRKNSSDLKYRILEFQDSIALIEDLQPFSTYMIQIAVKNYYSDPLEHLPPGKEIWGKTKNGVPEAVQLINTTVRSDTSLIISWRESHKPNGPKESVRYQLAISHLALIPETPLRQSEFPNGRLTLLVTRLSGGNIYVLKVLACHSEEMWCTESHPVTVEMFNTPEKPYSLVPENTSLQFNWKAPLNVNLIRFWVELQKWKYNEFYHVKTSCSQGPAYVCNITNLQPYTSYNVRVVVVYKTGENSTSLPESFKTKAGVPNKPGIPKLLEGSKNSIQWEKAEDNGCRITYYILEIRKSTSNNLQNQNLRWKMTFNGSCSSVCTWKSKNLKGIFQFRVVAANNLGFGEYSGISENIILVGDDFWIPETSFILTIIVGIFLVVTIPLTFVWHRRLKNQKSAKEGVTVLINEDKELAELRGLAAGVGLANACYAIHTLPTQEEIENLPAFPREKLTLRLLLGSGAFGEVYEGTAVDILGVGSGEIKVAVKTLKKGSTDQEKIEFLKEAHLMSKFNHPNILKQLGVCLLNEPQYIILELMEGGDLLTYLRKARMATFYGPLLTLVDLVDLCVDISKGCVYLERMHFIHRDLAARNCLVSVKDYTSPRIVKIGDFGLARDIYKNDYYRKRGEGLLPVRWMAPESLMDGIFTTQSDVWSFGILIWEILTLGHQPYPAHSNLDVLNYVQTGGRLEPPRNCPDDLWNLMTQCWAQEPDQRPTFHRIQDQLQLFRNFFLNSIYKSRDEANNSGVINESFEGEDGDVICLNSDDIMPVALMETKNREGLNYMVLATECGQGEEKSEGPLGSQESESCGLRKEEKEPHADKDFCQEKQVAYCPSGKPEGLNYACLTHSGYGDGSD

[8] = biological target: Proto-oncogene tyrosine-protein kinase ROS (Homo sapiens) (UniProt P08922); details: at 10 µM
[9] = biological target: T1, Tyrosine-protein kinase receptor TYRO3 (Homo sapiens) (UniProt Q06418); details: at 1 µM
T1 sequence (whole entry): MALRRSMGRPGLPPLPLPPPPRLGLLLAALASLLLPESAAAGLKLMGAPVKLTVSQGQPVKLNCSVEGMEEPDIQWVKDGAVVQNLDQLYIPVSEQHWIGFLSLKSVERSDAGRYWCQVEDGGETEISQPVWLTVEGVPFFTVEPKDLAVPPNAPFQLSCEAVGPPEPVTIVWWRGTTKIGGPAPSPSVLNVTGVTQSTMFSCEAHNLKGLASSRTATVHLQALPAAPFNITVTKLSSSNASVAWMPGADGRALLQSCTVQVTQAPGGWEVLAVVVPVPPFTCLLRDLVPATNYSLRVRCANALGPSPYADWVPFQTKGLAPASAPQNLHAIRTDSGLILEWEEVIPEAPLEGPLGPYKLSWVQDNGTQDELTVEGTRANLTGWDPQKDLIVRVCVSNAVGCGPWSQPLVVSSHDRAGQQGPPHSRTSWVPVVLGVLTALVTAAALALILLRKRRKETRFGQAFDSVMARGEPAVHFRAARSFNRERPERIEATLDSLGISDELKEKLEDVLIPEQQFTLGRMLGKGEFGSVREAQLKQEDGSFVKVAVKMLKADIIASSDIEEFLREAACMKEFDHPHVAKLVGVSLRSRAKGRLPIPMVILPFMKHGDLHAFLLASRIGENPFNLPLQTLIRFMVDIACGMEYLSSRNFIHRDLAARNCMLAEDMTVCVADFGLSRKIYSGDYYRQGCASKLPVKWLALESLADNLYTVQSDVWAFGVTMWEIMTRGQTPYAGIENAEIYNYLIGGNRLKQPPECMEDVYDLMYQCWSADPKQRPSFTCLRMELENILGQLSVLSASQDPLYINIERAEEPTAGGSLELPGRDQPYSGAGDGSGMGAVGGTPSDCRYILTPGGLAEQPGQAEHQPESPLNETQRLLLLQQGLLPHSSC

[10] = biological target: T1, Tyrosine-protein kinase receptor TYRO3 (Homo sapiens); details: at 10 µM
[11] = biological target: Ribosomal protein S6 kinase alpha-1 (Homo sapiens) (UniProt Q15418); details: at 1 µM
[12] = biological target: Ribosomal protein S6 kinase alpha-1 (Homo sapiens) (UniProt Q15418); details: at 10 µM
[13] = biological target: Ribosomal protein S6 kinase alpha-3 (Homo sapiens) (UniProt P51812); details: at 1 µM
[14] = biological target: Ribosomal protein S6 kinase alpha-3 (Homo sapiens) (UniProt P51812); details: at 10 µM
[15] = biological target: Ribosomal protein S6 kinase alpha-2 (Homo sapiens) (UniProt Q15349); details: at 1 µM
[16] = biological target: Ribosomal protein S6 kinase alpha-2 (Homo sapiens) (UniProt Q15349); details: at 10 µM
[17] = biological target: Ribosomal protein S6 kinase alpha-6 (Homo sapiens) (UniProt Q9UK32); details: at 1 µM
[18] = biological target: Ribosomal protein S6 kinase alpha-6 (Homo sapiens) (UniProt Q9UK32); details: at 10 µM
[19] = biological target: Mitogen-activated protein kinase 14 (Homo sapiens) (UniProt Q16539); details: at 1 µM
[20] = biological target: Mitogen-activated protein kinase 14 (Homo sapiens) (UniProt Q16539); details: at 10 µM

Sequence of Rho-associated protein kinase 2 (Homo sapiens) (O75116 whole entry, looked up): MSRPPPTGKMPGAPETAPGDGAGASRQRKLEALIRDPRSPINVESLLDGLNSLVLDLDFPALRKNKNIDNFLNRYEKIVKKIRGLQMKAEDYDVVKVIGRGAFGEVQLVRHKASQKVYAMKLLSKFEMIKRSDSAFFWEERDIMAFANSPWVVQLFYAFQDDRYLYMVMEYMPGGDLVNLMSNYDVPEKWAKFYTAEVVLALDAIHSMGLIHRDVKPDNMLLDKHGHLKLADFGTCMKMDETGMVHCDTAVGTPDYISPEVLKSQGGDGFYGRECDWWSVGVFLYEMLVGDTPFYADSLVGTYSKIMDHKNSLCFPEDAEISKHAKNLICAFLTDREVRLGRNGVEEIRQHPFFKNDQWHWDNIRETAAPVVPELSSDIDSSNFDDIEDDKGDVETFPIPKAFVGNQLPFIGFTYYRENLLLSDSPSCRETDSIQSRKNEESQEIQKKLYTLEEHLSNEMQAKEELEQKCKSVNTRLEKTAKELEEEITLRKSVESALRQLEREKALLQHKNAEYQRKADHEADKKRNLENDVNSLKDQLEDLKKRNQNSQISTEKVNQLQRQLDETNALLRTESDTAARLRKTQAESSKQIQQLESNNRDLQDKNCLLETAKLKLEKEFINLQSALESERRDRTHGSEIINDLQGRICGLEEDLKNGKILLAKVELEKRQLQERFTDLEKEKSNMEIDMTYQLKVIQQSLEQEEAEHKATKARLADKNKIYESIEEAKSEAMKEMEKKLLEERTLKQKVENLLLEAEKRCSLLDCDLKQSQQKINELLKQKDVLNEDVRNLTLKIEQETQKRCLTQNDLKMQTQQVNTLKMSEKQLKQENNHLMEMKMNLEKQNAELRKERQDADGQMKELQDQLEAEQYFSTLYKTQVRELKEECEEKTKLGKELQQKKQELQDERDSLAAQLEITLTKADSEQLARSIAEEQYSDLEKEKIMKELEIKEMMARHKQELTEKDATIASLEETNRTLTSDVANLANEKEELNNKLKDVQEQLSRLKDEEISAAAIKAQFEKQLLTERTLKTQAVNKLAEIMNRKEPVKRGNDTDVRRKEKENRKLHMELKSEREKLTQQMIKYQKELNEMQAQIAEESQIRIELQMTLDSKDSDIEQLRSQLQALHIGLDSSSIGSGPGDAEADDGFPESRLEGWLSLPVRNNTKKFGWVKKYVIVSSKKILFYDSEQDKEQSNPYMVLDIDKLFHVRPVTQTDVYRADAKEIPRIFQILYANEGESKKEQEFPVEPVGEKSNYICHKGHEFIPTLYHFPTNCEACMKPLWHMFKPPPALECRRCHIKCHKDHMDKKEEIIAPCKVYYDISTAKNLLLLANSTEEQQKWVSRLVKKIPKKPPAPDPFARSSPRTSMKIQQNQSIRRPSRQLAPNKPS

Row | Compound | residual activity [1] [%] | residual activity [2] [%] | residual activity [3] [%] | residual activity [4] [%] | residual activity [5] [%] | residual activity [6] [%] | residual activity [7] [%] | residual activity [8] [%] | residual activity [9] [%] | residual activity [10] [%] | residual activity [11] [%] | residual activity [12] [%] | residual activity [13] [%] | residual activity [14] [%] | residual activity [15] [%] | residual activity [16] [%] | residual activity [17] [%] | residual activity [18] [%] | residual activity [19] [%] | residual activity [20] [%]
1 | Cn1cnc2cc3c(Nc4cccc(Br)c4)ncnc3cc21 | 93 | 81 | 66 | 65 | 88 | 64 | 91 | 98 | 59 | 53 | 97 | 92 | 108 | 93 | 101 | 70 | 115 | 68 | 64 | 25
2 | Cc1cccc(-c2[nH]c(C(C)(C)C)nc2-c2ccc3c(c2)OCO3)n1 | 103 | 82 | 98 | 107 | – | – | 91 | 94 | 97 | – | – | – | 67 | 47 | 101 | 97 | – | – | 49 | 16
3 | Nc1n[nH]c2nnc(-c3c(-c4ccccc4)nn4ccccc34)cc12 | 84 | 90 | 108 | 58 | 66 | 42 | 91 | 80 | 102 | 99 | 108 | 93 | 111 | 96 | 90 | 68 | 102 | 88 | 78 | 33
4 | O=C1Nc2ccccc2/C1=C1/Nc2ccccc2/C1=N\OCCC(O)CO (stereo not given) | – | – | 2 | -1 | 75 | 61 | – | – | 52 | 46 | 18 | 12 | 15 | 1 | 11 | 2 | 7 | 7 | – | 78
5 | COc1cc2ncnc(Nc3ccc(Oc4ccccc4)cc3)c2cc1OC | 104 | 84 | 25 | 7 | 92 | 59 | 102 | 101 | 14 | 7 | 122 | 78 | 104 | 126 | 100 | 73 | 102 | 130 | 75 | 80
6 | O=C1NC(=O)/C(=C/c2ccc3c(c2)OC(F)(F)O3)S1 | 113 | 89 | 91 | 98 | 100 | 77 | 105 | 108 | 96 | 105 | 125 | 65 | 56 | 35 | 117 | 99 | 125 | 103 | 99 | 109
7 | Cn1nc2c3c(cccc31)C(=O)c1ccccc1-2 | 104 | 89 | 93 | 63 | – | – | 97 | 88 | 96 | 97 | – | 93 | 58 | 42 | 90 | 63 | 59 | 67 | 91 | 90
8 | COc1cc2ncc(-c3ccccc3)nc2cc1OC | – | – | 94 | 92 | 98 | 92 | – | – | 96 | 98 | – | – | 54 | 25 | 100 | 68 | 92 | 94 | 92 | 88
9 | Cc1cncc2cccc(S(=O)(=O)N3CCCN(C(=O)CN)C[C@H]3C)c12 | 1 | -1 | 91 | 90 | 89 | 70 | 90 | 82 | 83 | 95 | – | – | 60 | 23 | – | – | 90 | 66 | 74 | 81
10 | CCC(=O)Nc1ccc2ncnc(Nc3cccc(Br)c3)c2c1 | 89 | 88 | 86 | 103 | 90 | 70 | 92 | 98 | 90 | 93 | 119 | 84 | 120 | 91 | 99 | 71 | 124 | 82 | 78 | 50
11 | Cc1cc(Nc2nc(-c3ccccc3)nc3ccccc23)n[nH]1 | – | 98 | 2 | 0 | 79 | 54 | – | 40 | 98 | 53 | 51 | 15 | 58 | 11 | 29 | 6 | 43 | 8 | – | 64
12 | O=C(O)c1ccc2c3c1cccc3c(=O)n1c3ccccc3nc21 | 119 | 107 | 97 | 61 | 106 | 109 | 109 | 101 | 98 | 88 | 103 | 79 | 51 | 37 | 90 | 55 | 81 | 73 | 95 | 94
13 | c1ccc2c(-c3ccncc3)c[nH]c2c1 | 37 | 6 | 103 | 101 | 96 | 65 | 88 | 92 | 91 | 97 | – | 67 | 72 | 43 | 98 | 48 | 89 | 107 | 77 | 54
14 | Cc1ccc(S(=O)(=O)/C=C/C#N)cc1 | 89 | 93 | 115 | 90 | 80 | 91 | 104 | 92 | 107 | 99 | 94 | 121 | 116 | 120 | 102 | 109 | 74 | 112 | 94 | 97
15 | c1ccc(-c2n[nH]cc2-c2ccnc3ccccc23)nc1 | 93 | 76 | 104 | 91 | – | – | 98 | 93 | 93 | 75 | – | – | 60 | 62 | 108 | 95 | – | – | 49 | 15
16 | COc1cc2ncnc(Nc3ccc(O)c(Br)c3)c2cc1OC | 39 | 40 | 23 | 1 | 90 | 50 | 88 | 84 | 38 | 4 | 92 | 45 | 39 | 12 | 44 | 7 | 69 | 18 | 51 | 14
